Screen size: about 69,000 compounds; about 8,600 (12%) showed an effect of 50% or more. The entries come from a sample that favours strong results as a whole.

Data on 55 compounds can be found in ChEMBL document CHEMBL4513216, “Probing the Open Global Health Chemical Diversity Library for Multistage-Active Starting Points for Next-Generation Antimalarials” (ACS Infect Dis, 2020).

This experiment deals with Plasmodium berghei. Description: Screen against P. berghei liver stage (PbLuc), transformed with Luciferase, at 10uM. It is filed as functional, HepG2. The following applies: tested at 10 uM.
For `Cc1cc(CN(C)C(=O)Nc2ccccc2C)no1`, the INHIBITION stood at 67.1%.

For `CC(C)CCN1C(=O)c2ccc(C(=O)NCCc3c[nH]cn3)cc2C1=O`, the INHIBITION worked out at 65.4%.

For the compound `CNC(=O)CN1CCO[C@H]2CN(C(=O)C3CC3)C[C@H]21`, the INHIBITION was -8.85%.

For the compound `CC(NC(=O)CN1CCN(c2cccc(Cl)c2)CC1)c1ccco1` (stereo not given), the INHIBITION is 22.6%.

`CCn1nnc2c1C(COC)CN(Cc1ccco1)C2` (stereo not given): the INHIBITION is listed as -30.1%.

As for `CN(C)C(=O)CN1CCC2(CCN(C(=O)N(C)C)CC2)C1=O`, the INHIBITION is reported as -19.6%.

On to `CC(=O)N1CC[C@@]2(C(=O)Nc3ccccc3)CCN(S(C)(=O)=O)CC[C@@H]12`, for which the INHIBITION was 41.2%.

For `Cc1ccc(C(=O)NCCCNc2ccc(C(F)(F)F)cn2)cc1`, the INHIBITION turned out to be 51.85%.

As to `CC(C)c1nc(CNC2CCN(C(=O)OC(C)(C)C)CC2)cs1`, the INHIBITION is recorded as 47%.

Consider `CN1CCC(O)(CCNC(=O)[C@@]23CNC[C@@H]2CN(C2CCCC2)C3)CC1`, for which the INHIBITION was 62.9%.

`N#Cc1ccc(N2CCCC2Cn2cccn2)nc1` (stereo not given): the INHIBITION is listed as -155%.

Take `CNC(=O)Cn1ccc2ccc(NC(=O)NC(C)C(C)C)cc21` (stereo not given): the INHIBITION was 15.5%.

On to `CC(C)CS(=O)(=O)N1C[C@@H]2C[C@H](C(=O)N3CCN(C)CC3)[C@H](C1)O2`, for which the INHIBITION was -1.28%.

Turning to `CCOC(=O)C1(O)CCN(C(=O)Nc2cccc(CC)c2)CC1`, the INHIBITION worked out at -41.8%.

Turning to `CN(C)C(=O)N1C[C@@H]2CCCO[C@@H]2[C@H](N(C)Cc2ccco2)C1`, the INHIBITION is reported as 41.8%.

With `Cc1cc(C)n(CCNC(=O)c2cc(C3CC3)n[nH]2)n1`, the INHIBITION is 20.8%.

On to `Cc1c(O)oc(-c2ccc(Br)cc2)nc1=O`, for which the INHIBITION worked out at 55.5%.

Turning to `Cc1cc(NCc2cccc(C#N)c2)ccc1Br`, the INHIBITION was determined as 44.3%.

As for `CN(C)CCO[C@H]1CN(CC2CC2)[C@@H]2CCCO[C@H]12`, the INHIBITION is given as 25.8%.

Regarding `CCN(CC)CC(=O)N1CCCCC1c1nc(C)cs1` (stereo not given), the INHIBITION is -67.3%.

`CC1(c2[nH]ncc2C(N)=O)CCN(S(=O)(=O)c2ccccc2)CC1`: the INHIBITION came out at 11.1%.

For `CCNc1cc2c(nn1)CCN(C(=O)C1CCc3ccccc31)C2` (stereo not given), the INHIBITION is 11.2%.

With `O=C(CCC(F)(F)F)N1CCCC2(CCC(=O)N(CC3CC3)C2)C1` (stereo not given), the INHIBITION was determined as 59.4%.

In the case of `CCn1nnc2c1C(COC)CN(C(=O)COc1ccccc1)C2` (stereo not given), the INHIBITION is reported as -12.2%.

On to `O=C(CC1CC1)N1CCC2(COCc3cnc(N4CCOCC4)nc32)C1` (stereo not given), for which the INHIBITION is recorded as 61.4%.

Regarding `CN(C)CC(=O)N1CCC2(CC1)CN(c1ccsc1)C(=O)CO2`, the INHIBITION was 47.2%.

`Cn1cc(Cl)cc1C(=O)N1CCCN(Cc2nccn2C)CC1`: the INHIBITION is 0.16%.

For the compound `O=C1CC2(CCN(C(=O)c3cccc(Cl)c3)CC2)CN1`, the INHIBITION is 55.7%.

Take `CC(C)CCC1=NC2(CCN(C(=O)CN3CCCC3=O)CC2)C(=O)N1`: the INHIBITION was found to be 82.4%.

As to `CNS(=O)(=O)c1ccc(CNC(=O)C2CCCO2)cc1` (stereo not given), the INHIBITION turned out to be 54.3%.

With `O=C(c1ccncc1)N1CCCC(c2ncncc2-c2ccncc2)C1` (stereo not given), the INHIBITION turned out to be 12.3%.

Turning to `CC(C)OCCCNC(=O)CN(c1ccc(F)c(F)c1)S(C)(=O)=O`, the INHIBITION is 62.3%.

As for `C[C@@H]1CN(c2nc(O)cc(Cc3ccccc3F)n2)C[C@H](C)O1`, the INHIBITION was 15.5%.

As for `Cc1ccccc1C1(CNc2nnc(C)c(C)c2C#N)CCOCC1`, the INHIBITION amounted to 17.4%.

For `O=C1[C@@H]2CC[C@@H](CN(S(=O)(=O)c3ccccc3)C2)N1Cc1cscn1`, the INHIBITION is listed as 25.1%.

As to `COCCN1CC[C@@H]2O[C@@H](COCC(=O)N3CCCC3)CC[C@@H]21`, the INHIBITION is given as -23.2%.

In the case of `COc1cc(OC)cc(C(=O)Nc2ncnc3c2CCC3)c1`, the INHIBITION is given as 52.4%.

Turning to `Cc1ccccc1C(=O)N1C[C@@H]2COC[C@]2(COCc2cccnc2)C1`, the INHIBITION is 1.9%.

In the case of `Cc1cc(NC2CC3(CCN(Cc4csc(C)n4)C3)C2)ncn1` (stereo not given), the INHIBITION was determined as -31.1%.

As for `Fc1ccc(CN2CCO[C@H]3[C@H](Oc4ccccn4)CC[C@@H]32)cc1`, the INHIBITION worked out at 61.5%.

On to `Cc1nc(CSCc2ccc(OCC(F)(F)F)nc2)no1`, for which the INHIBITION is on record as 40.7%.

Regarding `CC(=O)N1C[C@H]2CC[C@@H](C1)N(S(=O)(=O)c1ccc(C#N)cc1Cl)C2`, the INHIBITION is recorded as 38.3%.

`CCn1nc(C)c(CN(CCOC)Cc2ccccn2)c1C`: the INHIBITION is recorded as 4.12%.

As to `COCCN(CCOC)C(=O)c1ccoc1C`, the INHIBITION worked out at -0.551%.

Consider `COCC1CN(CC2CC2)Cc2nccn2C1` (stereo not given), for which the INHIBITION is 35.7%.

For `NC1CCCCN(Cc2cc(-c3ccccc3OC(F)(F)F)no2)C1` (stereo not given), the INHIBITION worked out at 79.7%.

`Cc1noc(C)c1CN1CCC2(CC1)CC(Oc1cccnc1)CO2` (stereo not given): the INHIBITION was 21.6%.

With `CCN(CC)CCCNc1nc(C)nc2c1CCN(C)C2`, the INHIBITION is recorded as 5.185%.

Regarding `Cn1nnc2c1C(COCc1cccnc1)CN(Cc1ccoc1)C2` (stereo not given), the INHIBITION was 29.4%.

For the compound `COc1ccccc1NC(=O)c1[nH]nc(C(C)C)c1Br`, the INHIBITION is -101%.

With `O=C(NC1CC2(CCN(CCO)CC2)Oc2ccccc21)c1csnn1` (stereo not given), the INHIBITION was found to be 34.9%.

`CS(=O)(=O)N1CCO[C@@H]2CN(C(=O)N3CCCC3)CC[C@@H]2C1`: the INHIBITION is reported as 43.9%.

Consider `CCC(C)N1Cc2c(C(=O)N3CCOCC3)nn(C)c2C1` (stereo not given), for which the INHIBITION was determined as 19.5%.

Take `O=S(=O)(C1CC1)N1CCOCC2(CCN(c3ccccn3)C2)C1` (stereo not given): the INHIBITION came out at -26.1%.

On to `Cc1ccc(CN(CC(=O)NCC2CCOC2)c2ccc(F)cc2)o1` (stereo not given), for which the INHIBITION is 7.39%.
